PubChem BioAssay (Tox21)
Results filed as inconclusive are left out. A call without a number means that no potency is given here. Activity calls are given as the source filed them. Unless noted, calls come from the whole dose curve; as a rule, active = well fitted curve in the direction sought with a large enough effect in the repeat runs; inconclusive = weak or mixed curves; inactive = no such curve, though single readings can be large; an effect the other way counts as inactive or inconclusive.

System: not listed separately
Test: qHTS assay to identify small molecule agonists of the estrogen receptor beta (ER-beta) signaling pathway - cell viability counter screen (AID 1259380); note: nearly all actives have a fitted effect of over 30% in size; note: potency is the fitted concentration of half-maximal effect
Settings: ER-beta-bla HEK293T viability, CellTiter-Glo luminescence, 16 h; series mostly up to 92.4 µM
Outline: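 Cells used were ER-beta-UAS-bla HEK293T in medium with 2% charcoal-stripped FBS. They were treated for 16 hr at 37C. Viability came from CellTiter-Glo luminescence.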

Compound | Potency
Cc1cc(C)c(/C=C2\C(=O)Nc3ccccc32)[nH]1 | 11.9 µM (active)
COC1=C(OC)C(=O)C(CCCCCCCCCCO)=C(C)C1=O | 23.7 µM (active)
Cc1cc(=O)oc2cc(O)cc(O)c12 | inactive
CC(=O)c1ccc(C(C)=O)cc1 | inactive
CC(=O)OCC=C(C)C | inactive
O=C(/C=C/c1ccccc1)OC/C=C/c1ccccc1 | inactive
CCCCCCCC/C=C\CCCCCCCCN | inactive
CC(C)=CCNc1ncnc2c1ncn2[C@@H]1O[C@H](CO)[C@@H](O)[C@H]1O | 13.3 µM (active)
CCCCCCCCCCOC(=O)c1ccccc1C(=O)OCCCCCCCC | inactive
CC(C)OC(=O)C(O)(CC(=O)O)CC(=O)O | inactive
O=S(=O)(O)c1ccc(Nc2nc(Nc3ccc(/C=C/c4ccc(Nc5nc(Nc6ccc(S(=O)(=O)O)cc6)nc(N(CCO)CCO)n5)cc4S(=O)(=O)O)c(S(=O)(=O)O)c3)nc(N(CCO)CCO)n2)cc1 | inactive
CCOC(=O)NNc1ccc(N(CC)CC(C)O)nn1 (stereo not given) | inactive
NC(=O)c1cccc([N+](=O)[O-])c1 | inactive
CCc1cccc(CC)c1NC(=O)CN(CC(=O)O)CC(=O)O | inactive
Clc1sc(Cl)c(Cl)c1Cl | inactive
OC[C@H]1O[C@H](O[C@H]2O[C@H](CO)[C@@H](O)[C@H](O)[C@H]2O)[C@H](O)[C@@H](O)[C@@H]1O | inactive
CC(CO)Oc1ccccc1 (stereo not given) | inactive
Nc1cc(Cl)c(O)c(Cl)c1 | inactive
CN(C)Cc1ccccc1O | inactive
ClCCl | inactive
CCCCCCOC(=O)C(C)CC (stereo not given) | inactive
COC(=O)Nc1nc2ccc(C(=O)c3ccccc3)cc2[nH]1 | inactive
CCN1C(=O)c2ccccc2C1Nc1ccc(OCCN2CCCCC2)cc1 (stereo not given) | inactive
Nc1ccc(C(=O)O)c(O)c1 | inactive
O[C@@H]([C@H](O)[C@H](O)CBr)[C@H](O)CBr | inactive

Target: Androgen receptor (Homo sapiens) (UniProt P10275)
Test: qHTS assay to identify small molecule agonists of the androgen receptor (AR) signaling pathway in the presence of an antagonist (AID 1259381; calls by dose curve; note: nearly all actives have a fitted effect of over 15% in size)
Settings: MDA-kb2 MMTV-luciferase, AR agonist + nilutamide, 16 h; series mostly up to 92.4 µM
Outline: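 Using human MDA-kb2 cells with an MMTV promoter–luciferase construct (AR and GR response elements), agonist activity is scored under 3.0uM nilutamide (final) co-treatment; 16hr incubation, 37C, luminescence readout via ONE-Glo.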

Sequence of Androgen receptor (Homo sapiens) (P10275 whole entry, looked up): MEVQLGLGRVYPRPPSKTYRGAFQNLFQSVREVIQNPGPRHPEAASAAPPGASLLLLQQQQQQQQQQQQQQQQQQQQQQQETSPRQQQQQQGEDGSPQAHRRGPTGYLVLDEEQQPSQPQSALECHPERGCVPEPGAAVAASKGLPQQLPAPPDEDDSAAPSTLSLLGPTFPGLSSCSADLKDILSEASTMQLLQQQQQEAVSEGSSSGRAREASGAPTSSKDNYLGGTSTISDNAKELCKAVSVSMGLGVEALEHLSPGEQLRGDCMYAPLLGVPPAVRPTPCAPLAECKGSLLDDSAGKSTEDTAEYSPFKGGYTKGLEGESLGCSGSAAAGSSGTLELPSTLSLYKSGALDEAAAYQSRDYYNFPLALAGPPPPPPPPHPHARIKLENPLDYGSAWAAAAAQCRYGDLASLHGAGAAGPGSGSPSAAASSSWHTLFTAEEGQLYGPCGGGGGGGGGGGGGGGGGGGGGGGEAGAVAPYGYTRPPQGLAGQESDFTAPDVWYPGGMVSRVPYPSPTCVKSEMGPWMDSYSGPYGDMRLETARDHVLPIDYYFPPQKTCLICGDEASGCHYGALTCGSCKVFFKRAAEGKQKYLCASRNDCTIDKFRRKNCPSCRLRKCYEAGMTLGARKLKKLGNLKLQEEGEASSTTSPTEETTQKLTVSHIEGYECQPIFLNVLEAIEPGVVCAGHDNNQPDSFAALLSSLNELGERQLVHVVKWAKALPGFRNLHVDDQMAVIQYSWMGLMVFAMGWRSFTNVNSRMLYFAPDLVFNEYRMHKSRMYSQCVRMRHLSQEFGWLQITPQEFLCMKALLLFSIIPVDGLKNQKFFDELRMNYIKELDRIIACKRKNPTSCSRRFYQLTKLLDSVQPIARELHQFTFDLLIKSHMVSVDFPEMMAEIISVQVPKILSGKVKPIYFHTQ

Compound | outcome
Cc1cc(C)c(/C=C2\C(=O)Nc3ccccc32)[nH]1 | inactive
CCCCC(CC)CN1CN(CC(CC)CCCC)CC(C)(N)C1 (stereo not given) | inactive
COC1=C(OC)C(=O)C(CCCCCCCCCCO)=C(C)C1=O | inactive
Cc1cc(=O)oc2cc(O)cc(O)c12 | inactive
CC(=O)c1ccc(C(C)=O)cc1 | inactive
NC(=S)NC(N)=S | inactive
CC(=O)OCC=C(C)C | inactive
O=C(/C=C/c1ccccc1)OC/C=C/c1ccccc1 | inactive
Cc1c2ccccc2c(C)c2c1ccc1ccccc12 | inactive
CC(C)=CCNc1ncnc2c1ncn2[C@@H]1O[C@H](CO)[C@@H](O)[C@H]1O | inactive
CN(C)CCN1CCN(c2cccc(Cl)c2)C1=O | inactive
CCCCCCCCCCOC(=O)c1ccccc1C(=O)OCCCCCCCC | inactive
CC(C)OC(=O)C(O)(CC(=O)O)CC(=O)O | inactive
O=S(=O)(O)c1ccc(Nc2nc(Nc3ccc(/C=C/c4ccc(Nc5nc(Nc6ccc(S(=O)(=O)O)cc6)nc(N(CCO)CCO)n5)cc4S(=O)(=O)O)c(S(=O)(=O)O)c3)nc(N(CCO)CCO)n2)cc1 | inactive
Cc1cccc(C)c1NC(=O)c1ccc(N)cc1 | inactive
CC1(C)[C@@H](O)CC[C@]2(C)[C@H]3C(=O)C=C4[C@@H]5C[C@@](C)(C(=O)O)CC[C@]5(C)CC[C@@]4(C)[C@]3(C)CC[C@@H]12 | inactive
O=C(O)Cc1ccccc1Nc1c(Cl)cccc1Cl | inactive

Compound | outcome
c1ccsc1 | inactive
NC(=O)c1cccc([N+](=O)[O-])c1 | inactive
Clc1sc(Cl)c(Cl)c1Cl | inactive
CCN(CC)c1ccc2c(-c3ccc(S(=O)(=O)O)cc3S(=O)(=O)[O-])c3ccc(=[N+](CC)CC)cc-3oc2c1 | inactive
OC[C@H]1O[C@H](O[C@H]2O[C@H](CO)[C@@H](O)[C@H](O)[C@H]2O)[C@H](O)[C@@H](O)[C@@H]1O | inactive
CC(CO)Oc1ccccc1 (stereo not given) | inactive
COc1c(C)c2c(c(O)c1C/C=C(\C)CCC(=O)OCCN1CCOCC1)C(=O)OC2 | inactive
Nc1cc(Cl)c(O)c(Cl)c1 | inactive
CCCc1ccc(OCC(=O)N2CCN(C(=O)COc3ccc(CCC)cc3OC)CC2)c(OC)c1 | inactive
CN(C)Cc1ccccc1O | inactive
ClCCl | inactive
CCCCCCOC(=O)C(C)CC (stereo not given) | inactive
Cc1c(N)cccc1C(F)(F)F | inactive
COC(=O)Nc1nc2ccc(C(=O)c3ccccc3)cc2[nH]1 | inactive
CCN1C(=O)c2ccccc2C1Nc1ccc(OCCN2CCCCC2)cc1 (stereo not given) | inactive
CCOc1ccc2ccccc2c1C(=O)N[C@@H]1C(=O)N2[C@@H]1SC(C)(C)[C@@H]2C(=O)O | inactive
Nc1ccc(C(=O)O)c(O)c1 | inactive

System: not listed separately
Test: qHTS assay to identify small molecule antagonists of the estrogen receptor beta (ER-beta) signaling pathway - cell viability counter screen (AID 1259382); note: nearly all actives have a fitted effect of over 55% in size; note: potency is the fitted concentration of half-maximal effect
Settings: ER-beta-UAS-bla HEK293T viability, CellTiter-Glo luminescence, 16 h; series mostly up to 92.4 µM
Outline: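 Agonist-stimulated (1nM E2) ER-beta-UAS-bla HEK293T cells are incubated with library compounds for 16 hr at 37C. Cell viability is then assessed in the reporter-assay wells by adding CellTiter-Glo and reading luminescence after 30 min.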

Compound | Potency
Cc1cc(C)c(/C=C2\C(=O)Nc3ccccc32)[nH]1 | inactive
CCCCC(CC)CN1CN(CC(CC)CCCC)CC(C)(N)C1 (stereo not given) | inactive
COC1=C(OC)C(=O)C(CCCCCCCCCCO)=C(C)C1=O | 23.7 µM (active)
Cc1cc(=O)oc2cc(O)cc(O)c12 | inactive
CC(=O)c1ccc(C(C)=O)cc1 | inactive
NC(=S)NC(N)=S | inactive
CC(=O)OCC=C(C)C | inactive
O=C(/C=C/c1ccccc1)OC/C=C/c1ccccc1 | inactive
Cc1c2ccccc2c(C)c2c1ccc1ccccc12 | 24.3 µM (active)
CCCCCCCC/C=C\CCCCCCCCN | inactive
CC(C)=CCNc1ncnc2c1ncn2[C@@H]1O[C@H](CO)[C@@H](O)[C@H]1O | 11.9 µM (active)
CN(C)CCN1CCN(c2cccc(Cl)c2)C1=O | inactive
CCCCCCCCCCOC(=O)c1ccccc1C(=O)OCCCCCCCC | inactive
CC(C)OC(=O)C(O)(CC(=O)O)CC(=O)O | inactive
O=S(=O)(O)c1ccc(Nc2nc(Nc3ccc(/C=C/c4ccc(Nc5nc(Nc6ccc(S(=O)(=O)O)cc6)nc(N(CCO)CCO)n5)cc4S(=O)(=O)O)c(S(=O)(=O)O)c3)nc(N(CCO)CCO)n2)cc1 | inactive
Cc1cccc(C)c1NC(=O)c1ccc(N)cc1 | inactive
CCOC(=O)NNc1ccc(N(CC)CC(C)O)nn1 (stereo not given) | inactive
CC1(C)[C@@H](O)CC[C@]2(C)[C@H]3C(=O)C=C4[C@@H]5C[C@@](C)(C(=O)O)CC[C@]5(C)CC[C@@]4(C)[C@]3(C)CC[C@@H]12 | inactive

Compound | Potency
c1ccsc1 | inactive
NC(=O)c1cccc([N+](=O)[O-])c1 | inactive
CCc1cccc(CC)c1NC(=O)CN(CC(=O)O)CC(=O)O | inactive
Clc1sc(Cl)c(Cl)c1Cl | inactive
CCN(CC)c1ccc2c(-c3ccc(S(=O)(=O)O)cc3S(=O)(=O)[O-])c3ccc(=[N+](CC)CC)cc-3oc2c1 | inactive
OC[C@H]1O[C@H](O[C@H]2O[C@H](CO)[C@@H](O)[C@H](O)[C@H]2O)[C@H](O)[C@@H](O)[C@@H]1O | inactive
CC(CO)Oc1ccccc1 (stereo not given) | inactive
Nc1cc(Cl)c(O)c(Cl)c1 | inactive
CCCc1ccc(OCC(=O)N2CCN(C(=O)COc3ccc(CCC)cc3OC)CC2)c(OC)c1 | inactive
CN(C)Cc1ccccc1O | inactive
ClCCl | inactive
CCCCCCOC(=O)C(C)CC (stereo not given) | inactive
Cc1c(N)cccc1C(F)(F)F | inactive
COC(=O)Nc1nc2ccc(C(=O)c3ccccc3)cc2[nH]1 | inactive
CCN1C(=O)c2ccccc2C1Nc1ccc(OCCN2CCCCC2)cc1 (stereo not given) | inactive
CCOc1ccc2ccccc2c1C(=O)N[C@@H]1C(=O)N2[C@@H]1SC(C)(C)[C@@H]2C(=O)O | inactive
Nc1ccc(C(=O)O)c(O)c1 | inactive
O[C@@H]([C@H](O)[C@H](O)CBr)[C@H](O)CBr | inactive
